Assay results as given in PubChem BioAssay (NCI).
This is part of a sample that, as a whole, favours compounds with a hit. Of some 83,000 tested, about 20% had one in any assay.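 How to read the values: 0–100, growth inhibition (40 = 60% inhibited); 0, no net growth; -100 to 0, cell death (-40 = 40% of starting cells died; -100 = all dead).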 Unmarked numbers belong to inactive results. Active and inactive are the calls of the source. How the source made its calls: active means growth percent below 10; inactive means the rest.

Legend:
Experiment in all cases: NCI-60 one-dose screen, 48 h (100 = growth as untreated, 0 = no growth, -100 = all killed)
Conditions in all cases: 10 µM unless noted
[1] = system: SK-MEL-2 melanoma
[2] = system: EKVX NSCLC
[3] = system: SN12C renal
[4] = system: UO-31 renal
[5] = system: TK-10 renal
[6] = system: ACHN renal
[7] = system: CAKI-1 renal
[8] = system: A498 renal
[9] = system: CCRF-CEM leukemia
[10] = system: MOLT-4 leukemia
[11] = system: SR leukemia
[12] = system: RPMI-8226 leukemia
[13] = system: OVCAR-5 ovarian
[14] = system: OVCAR-4 ovarian
[15] = system: SK-OV-3 ovarian
[16] = system: IGROV1 ovarian
[17] = system: OVCAR-3 ovarian
[18] = system: HS 578T breast
[19] = system: NCI/ADR-RES ovarian
[20] = system: OVCAR-8 ovarian

Compound | growth [1] | growth [2] | growth [3] | growth [4] | growth [5] | growth [6] | growth [7] | growth [8] | growth [9] | growth [10] | growth [11] | growth [12] | growth [13] | growth [14] | growth [15] | growth [16] | growth [17] | growth [18] | growth [19] | growth [20]
COC(=O)[C@]12CC[C@@H](C)[C@H](C)[C@@H]1C1=CC[C@@H]3[C@@]4(C)C=C(O)C(=O)C(C)=C4CC[C@@]3(C)[C@]1(C)CC2 | 27% | 1.05% (active) | 18.9% | 34.3% | 14.6% | 22.4% | 33.4% | 81.5% | -26.2% (active) | -15.9% (active) | 20.4% | 1.56% (active) | 64.5% | 37.8% | 61.7% | 53.6% | 28.5% | 33.2% | 38.8% | 
COc1ccc(OCC(CO)N2CCN(c3ccccc3)CC2)cc1 (configuration not stated) | 106% | 108% | 97.2% | 86.4% | 109% | 104% | 90.6% | 108% | 112% | 116% |  | 131% | 103% | 92.4% | 106% | 112% | 102% | 96.6% | 99.9% | 93.6%
O=P(O)(c1ccccc1)c1ccccc1I | 96% | 94.7% | 99.3% | 83.4% | 102% | 106% | 90.1% | 92.6% | 94.6% | 97.7% | 88.8% |  |  | 102% | 86.8% | 96.2% | 108% | 97% | 98.8% | 98.2%
COc1cccc2c1C(=O)c1c(O)c3c(c(O)c1C2=O)C[C@@](O)(C(=O)CO)C[C@@H]3OC1C[C@H](N)[C@H](O)[C@H](C)O1 (some centres not stated) | -75.3% (active) | 1.39% (active) | 6.88% (active) | -40.7% (active) | 5.67% (active) | -11% (active) | 1.49% (active) | -75.1% (active) | -25.7% (active) | -8.66% (active) | -10.5% (active) | 0.341% (active) |  | 4.65% (active) | 8.44% (active) | 4.86% (active) | -2.36% (active) | -12.9% (active) | 72.9% | 4.15% (active)
Cn1cccc1/C=C1/SC(=S)N(CCc2ccc(O)cc2)C1=O | 64.7% | 61% | 60% | 53.7% | 110% | 59.9% | 44.7% | 81.8% | 21.9% | 31% | 24.1% |  | 95.9% | 89.4% | 83.5% | 45.7% | 39.4% | 67.7% | 16.3% | 67.1%
C/C(=N\NC(=O)C(C)SC(C)C(=O)N/N=C(\C)c1cccnc1)c1cccnc1 (configuration not stated) | 93.8% | 100% | 106% | 81% | 106% | 106% | 97.7% | 88.2% | 99.4% | 86.7% | 79.6% | 101% | 110% |  | 109% | 102% | 114% | 101% | 108% | 
Cc1ccc(-c2ccc(/C=C(\C#N)c3nc(-c4ccco4)cs3)o2)cc1 | 104% | 52.1% | 97.1% | 79% | 69.9% | 98.6% | 94.5% | 106% | 79.1% | 94.6% | 89.8% |  | 77.5% | 28.1% | 101% | 63.5% | 112% | 107% | 103% | 99.8%
CC1(C)CC[C@]2(CO)CC[C@]3(C)C(=CC[C@@H]4[C@@]5(C)CC[C@H](NCO)C(C)(C)[C@@H]5CC[C@]43C)[C@@H]2C1 | -38% (active) | 41% | -75.2% (active) | -58.9% (active) | 100% | -69.2% (active) | -71.9% (active) | 84.2% | 0.708% (active) | -19.7% (active) | -34.7% (active) | -29.1% (active) |  | -32.5% (active) | 70.8% |  | -66.2% (active) | 11.4% | -64.8% (active) | -35.6% (active)
CC(Cc1ccco1)C(=O)NC(N)=O (configuration not stated) | 106% | 98% | 103% | 91.6% | 98.7% | 108% | 92.1% | 102% | 98.9% | 98.8% | 100% | 102% |  | 108% |  | 108% | 111% | 109% | 104% | 
CCC(CC)C(=O)OC(C)COc1ccc(C(C)(C)C)cc1 (configuration not stated) | 101% | 105% | 99.4% | 97.3% | 97% | 102% | 98.8% | 87.8% | 93% | 82.7% | 98.2% |  |  | 113% | 102% | 112% | 107% | 110% | 109% | 86.2%
C#Cc1cccc(NC(=O)C2CCCN(C(=O)CCl)C2)c1 (configuration not stated) | 75.7% [8.25 µM] | 95.7% [8.25 µM] | 9.7% [8.25 µM] (active) | -56.7% [8.25 µM] (active) | 98.9% [8.25 µM] | -96.3% [8.25 µM] (active) | 33.8% [8.25 µM] | 99.2% [8.25 µM] | -25.9% [8.25 µM] (active) | -7.04% [8.25 µM] (active) | 10.9% [8.25 µM] | 64.4% [8.25 µM] | 78.8% [8.25 µM] | 68.9% [8.25 µM] | 89.8% [8.25 µM] | -72% [8.25 µM] (active) | 5.16% [8.25 µM] (active) | 85.6% [8.25 µM] | 93.2% [8.25 µM] | 
COC(=O)[C@]12CC[C@@H](C(C)=O)[C@@H]1[C@H]1CC[C@@H]3[C@@]4(C)C/C(=C/c5cccnc5)C(=O)C(C)(C)[C@@H]4CC[C@@]3(C)[C@]1(C)CC2 | 68.1% | 85.8% | 57.7% | 56.6% | 133% | 32.5% | 51% | 80.6% | 7.57% (active) | 5.47% (active) | 12.3% | 2.88% (active) | 114% | 26.7% | 93.7% | 85.8% | 49% | 74.8% | 52.5% | 
N#C/C(=C\c1ccc(-c2ccc(F)cc2)o1)c1nc(-c2ccco2)cs1 | 108% | 40.2% | 101% | 69.8% | 64.2% | 98.1% | 92% | 107% | 84.2% | 91.6% | 86.3% |  | 65.1% | 19.2% | 103% | 60% | 105% | 109% | 107% | 102%
Cn1cc(-c2nc(-c3cn(C)c4ncccc34)cs2)c2ccccc21 | 28.6% | 62.6% | 52.8% | 62.4% | 50.5% | 49.6% | 28.3% | 45.4% | 47.1% | 31.7% | 18.4% | 39.6% |  |  | 43.2% | 45% | -17.8% (active) | 81% | 8.77% (active) | 47.9%
CCc1ccccc1NC(=O)c1sc2nc3c(cc2c1N)CCCC3 | 31.8% | 72.9% | 34.9% | 48.9% | 59.5% | 48.2% | 45.6% | 6.65% (active) | 18.3% | 25.4% | 9.86% (active) | 46.1% |  | 66.8% | 38.8% | 64.8% | 23.8% | 29.9% | 19.9% | 52.3%
COc1ccc(-c2c(-c3nc4ccc(N5CCOCC5)cc4[nH]3)[nH]c(C)c2C(C)=O)cc1 | 77.1% | 42.1% | 52.6% | 13.8% | -4.3% (active) | 34.2% | 16.9% | 27.2% | 43.4% | 51.9% | 47.8% | 3.61% (active) |  | 45.1% | 27.7% | 23.8% | 46% | 22.3% | 38.7% | 50.5%
